Assay results from PubChem BioAssay (EPA / NIEHS).
“And” between values parts separate entries of the source, which are not always exact repeats. Identical values can stand only once. Inconclusive results are not listed. More than one record can exist for a structure, and the calls need not agree. The source made the active and inactive calls. The calls were made as follows: active = hit-call score of the fitted dose curve at least 0.9, where 1 is the maximum; inconclusive = response in the unintended direction; inactive = score below 0.9.

System: not listed separately
Experiment: ATG_XTT_Cytotoxicity: Cytotoxicity Assessment in the Attagene TRANS-FACTORIAL HepG2 Assay (AID 2283584);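 as to AC50: cells exposed to compound for 24 h before reading; active means loss of viability signal versus DMSO baseline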
Outline: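 Viability endpoint from XTT after 24 h chemical exposure of reporter-transfected human HepG2 liver cells; signal loss fitted relative to DMSO negative control.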

Question: With `CCC(C)(C#N)N=NC(C)(C#N)CC` (centres undefined) as the compound, how does the outcome read?
Answer: inactive

Question: With `O=[N+]([O-])c1ccc(Cl)c([N+](=O)[O-])c1` as the compound, how does the AC50 read?
Answer: 20.2 µM (active)

Question: Which outcome does the source give for `CCCCOC(C)=O` here?
Answer: inactive

Question: With `C=CCN=C=S` as the compound, how does the outcome read?
Answer: inactive

Question: Which outcome does the source give for `COC(=O)Nc1cccc(OC(=O)Nc2cccc(C)c2)c1` here?
Answer: inactive

Question: Which outcome does the source give for `O=c1[nH]c(=O)n(Cl)c(=O)n1Cl` here?
Answer: inactive

Question: For `C[CH2][Hg][S]c1ccccc1C(=O)O`, which outcome is on record?
Answer: inactive

Question: With `CCOC(=O)C(SP(=S)(OC)OC)c1ccccc1` (centres undefined) as the compound, how does the outcome read?
Answer: inactive

Question: With `CC(C)(C#N)N=NC(C)(C)C#N` as the compound, how does the outcome read?
Answer: inactive

Question: For `Cc1cc(SCc2sc(-c3ccc(C(F)(F)F)c(F)c3)nc2C)ccc1OCC(=O)O`, which outcome is on record?
Answer: inactive

Question: Which outcome does the source give for `CCOP(=S)(OCC)Oc1ccc(Cl)cc1Cl` here?
Answer: inactive

Question: With `CC1(C)[C@H](C(=O)O[C@H](C#N)c2cccc(Oc3ccccc3)c2)[C@@H]1/C=C(\Cl)C(F)(F)F` as the compound, how does the outcome read?
Answer: inactive

Question: With `Cc1cc(Cl)ccc1OCCCC(=O)O` as the compound, how does the outcome read?
Answer: inactive

Question: For `C=CC(=O)[O][Sn]([CH2]CCC)([CH2]CCC)[CH2]CCC`, which AC50 is on record?
Answer: 1.09 µM (active)

Question: For `O=C(NC(=O)c1c(F)cccc1F)Nc1cc(Cl)c(Oc2ncc(C(F)(F)F)cc2Cl)c(Cl)c1`, which outcome is on record?
Answer: inactive

Question: Which outcome does the source give for `CN(C)c1ccc(N=O)cc1` here?
Answer: inactive

Question: Which AC50 does the source give for `O=c1[nH]c2ccccc2n1C1CCN(CCCC(c2ccc(F)cc2)c2ccc(F)cc2)CC1` here?
Answer: 18.1 µM (active)

Question: With `O=C(CCl)NCO` as the compound, how does the outcome read?
Answer: inactive

Question: Which outcome does the source give for `CCOC(=O)CC(=O)CCl` here?
Answer: inactive

Question: Which outcome does the source give for `C[N+](C)(C)Cc1ccccc1` here?
Answer: inactive

Question: For `CCN(CCO)CCO`, which outcome is on record?
Answer: inactive

Question: For `COC(=O)c1cc(Oc2ccc(Cl)cc2Cl)ccc1[N+](=O)[O-]`, which outcome is on record?
Answer: inactive

Question: For `CCC[N+](CCC)(CCC)CCC`, which outcome is on record?
Answer: inactive

Question: Which outcome does the source give for `O=C(Nc1ccc(Br)cc1)c1cc(Br)cc(Br)c1O` here?
Answer: inactive

Question: For `CCOP(=S)(OCC)OP(=S)(OCC)OCC`, which outcome is on record?
Answer: inactive

Question: For `CCOP(=S)(OCC)SCSc1cc(Cl)ccc1Cl`, which outcome is on record?
Answer: inactive

Question: Which outcome does the source give for `Nc1nc(=S)[nH][nH]1` here?
Answer: inactive

Question: With `CCCCCCCCCCCCN(C)C` as the compound, how does the outcome read?
Answer: inactive

Question: For `O=C(Cl)OCCOCCOC(=O)Cl`, which outcome is on record?
Answer: inactive

Question: With `Clc1cc(C(Cl)(Cl)Cl)cnc1Cl` as the compound, how does the outcome read?
Answer: inactive

Question: For `CCOP(=O)(OCC)SCCSCC`, which outcome is on record?
Answer: inactive

Question: For `CCOCn1c(-c2ccc(Cl)cc2)c(C#N)c(Br)c1C(F)(F)F`, which outcome is on record?
Answer: inactive

Question: Which outcome does the source give for `Brc1ccc(Br)cc1` here?
Answer: inactive

Question: For `BrCc1ccc(Br)cc1`, which outcome is on record?
Answer: inactive

Question: With `Brc1c(Br)c(Br)c(Oc2c(Br)c(Br)c(Br)c(Br)c2Br)c(Br)c1Br` as the compound, how does the outcome read?
Answer: inactive

System: not listed separately
Experiment: TOX21_p53_BLA_p2_viability: Viability Assessment in the Tox21 HCT-116 p53 Agonism Beta-lactamase Assay, Phase 2 (AID 2283591);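 also: compound exposure lasted 16 h at 37 °C; actives lower the ATP signal meaning cytotoxicity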
Outline: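 Cytotoxicity readout: CellTiter-Glo ATP luminescence, 30 min at room temperature, after the beta-lactamase read. Cells were HCT116 exposed 16 h at 37C to compounds pin-transferred at 217-fold dilution from DMSO stocks.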

Question: For `CCC(C)(C#N)N=NC(C)(C#N)CC` (centres undefined), which outcome is on record?
Answer: inactive

Question: Which AC50 does the source give for `O=[N+]([O-])c1ccc(Cl)c([N+](=O)[O-])c1` here?
Answer: 45.5 µM (active) and 39.7 µM (active)

Question: Which outcome does the source give for `CCCCOC(C)=O` here?
Answer: inactive

Question: For `C=CCN=C=S`, which outcome is on record?
Answer: inactive

Question: Which outcome does the source give for `COC(=O)Nc1cccc(OC(=O)Nc2cccc(C)c2)c1` here?
Answer: inactive

Question: For `C[CH2][Hg][S]c1ccccc1C(=O)O`, which AC50 is on record?
Answer: 32 µM (active) and 18.4 µM (active)

Question: For `CCOC(=O)C(SP(=S)(OC)OC)c1ccccc1` (centres undefined), which outcome is on record?
Answer: inactive

Question: Which outcome does the source give for `CC(C)(C#N)N=NC(C)(C)C#N` here?
Answer: inactive

Question: For `Cc1cc(SCc2sc(-c3ccc(C(F)(F)F)c(F)c3)nc2C)ccc1OCC(=O)O`, which AC50 is on record?
Answer: 15.2 µM (active)

Question: For `CCOP(=S)(OCC)Oc1ccc(Cl)cc1Cl`, which outcome is on record?
Answer: inactive

Question: For `CC1(C)[C@H](C(=O)O[C@H](C#N)c2cccc(Oc3ccccc3)c2)[C@@H]1/C=C(\Cl)C(F)(F)F`, which outcome is on record?
Answer: inactive

Question: For `Cc1cc(Cl)ccc1OCCCC(=O)O`, which outcome is on record?
Answer: inactive

Question: With `C=CC(=O)[O][Sn]([CH2]CCC)([CH2]CCC)[CH2]CCC` as the compound, how does the AC50 read?
Answer: 1.86 µM (active)

Question: For `O=C(NC(=O)c1c(F)cccc1F)Nc1cc(Cl)c(Oc2ncc(C(F)(F)F)cc2Cl)c(Cl)c1`, which outcome is on record?
Answer: inactive

Question: Which AC50 does the source give for `CN(C)c1ccc(N=O)cc1` here?
Answer: 70.1 µM (active) and 70.5 µM (active)

Question: For `O=c1[nH]c2ccccc2n1C1CCN(CCCC(c2ccc(F)cc2)c2ccc(F)cc2)CC1`, which AC50 is on record?
Answer: 13.8 µM (active) and 30.1 µM (active)

Question: With `O=C(CCl)NCO` as the compound, how does the outcome read?
Answer: inactive

Question: For `CCOC(=O)CC(=O)CCl`, which outcome is on record?
Answer: inactive

Question: With `CCN(CCO)CCO` as the compound, how does the outcome read?
Answer: inactive

Question: For `COC(=O)c1cc(Oc2ccc(Cl)cc2Cl)ccc1[N+](=O)[O-]`, which outcome is on record?
Answer: inactive

Question: With `CCC[N+](CCC)(CCC)CCC` as the compound, how does the outcome read?
Answer: inactive

Question: Which results are given for `O=C(Nc1ccc(Br)cc1)c1cc(Br)cc(Br)c1O`?
Answer: AC50: 0.391 µM (active); outcome: inactive

Question: Which outcome does the source give for `CCOP(=S)(OCC)OP(=S)(OCC)OCC` here?
Answer: inactive

Question: For `CCOP(=S)(OCC)SCSc1cc(Cl)ccc1Cl`, which outcome is on record?
Answer: inactive

Question: For `Nc1nc(=S)[nH][nH]1`, which outcome is on record?
Answer: inactive

Question: For `CCCCCCCCCCCCN(C)C`, which outcome is on record?
Answer: inactive

Question: Which outcome does the source give for `O=C(Cl)OCCOCCOC(=O)Cl` here?
Answer: inactive

Question: With `Clc1cc(C(Cl)(Cl)Cl)cnc1Cl` as the compound, how does the outcome read?
Answer: inactive

Question: For `Brc1ccc(Br)cc1`, which outcome is on record?
Answer: inactive

Question: For `BrCc1ccc(Br)cc1`, which outcome is on record?
Answer: inactive

Target: Cellular tumor antigen p53 (Homo sapiens) (UniProt P04637)
Experiment: TOX21_p53_BLA_p2_ratio: Tox21 HCT-116 p53 Agonism Beta-lactamase Assay, Ratio, Phase 2 (AID 2283592)
Outline: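 Gain-of-signal p53 agonism was scored from the beta-lactamase FRET ratio (460/530 nm, 405 nm excitation) in HCT116 cells treated 16 h at 37C, 5% CO2, with DMSO serving as negative control and baseline.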

Chain of Cellular tumor antigen p53 (Homo sapiens) (P04637 whole entry, looked up): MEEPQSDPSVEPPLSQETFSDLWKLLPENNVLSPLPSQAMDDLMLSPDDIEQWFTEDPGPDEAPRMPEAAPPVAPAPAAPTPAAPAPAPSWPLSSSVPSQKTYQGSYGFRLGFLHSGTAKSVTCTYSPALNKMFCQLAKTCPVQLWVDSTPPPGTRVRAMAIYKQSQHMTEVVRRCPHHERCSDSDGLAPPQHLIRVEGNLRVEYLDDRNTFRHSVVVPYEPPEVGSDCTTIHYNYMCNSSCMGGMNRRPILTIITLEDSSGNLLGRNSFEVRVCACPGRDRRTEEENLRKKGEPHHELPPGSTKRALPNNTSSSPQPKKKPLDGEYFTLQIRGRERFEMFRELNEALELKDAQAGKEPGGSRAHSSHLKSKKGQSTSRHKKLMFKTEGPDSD

Question: For `CCC(C)(C#N)N=NC(C)(C#N)CC` (centres undefined), which outcome is on record?
Answer: inactive

Question: Which results are given for `O=[N+]([O-])c1ccc(Cl)c([N+](=O)[O-])c1`?
Answer: AC50: 75.5 µM (active); outcome: inactive

Question: Which outcome does the source give for `CCCCOC(C)=O` here?
Answer: inactive

Question: Which outcome does the source give for `C=CCN=C=S` here?
Answer: inactive

Question: Which outcome does the source give for `COC(=O)Nc1cccc(OC(=O)Nc2cccc(C)c2)c1` here?
Answer: inactive

Question: Which results are given for `C[CH2][Hg][S]c1ccccc1C(=O)O`?
Answer: AC50: 2.74 µM (active); outcome: inactive

Question: With `CCOC(=O)C(SP(=S)(OC)OC)c1ccccc1` (centres undefined) as the compound, how does the outcome read?
Answer: inactive

Question: With `CC(C)(C#N)N=NC(C)(C)C#N` as the compound, how does the outcome read?
Answer: inactive

Question: For `Cc1cc(SCc2sc(-c3ccc(C(F)(F)F)c(F)c3)nc2C)ccc1OCC(=O)O`, which AC50 is on record?
Answer: 54.1 µM (active)

Question: For `CCOP(=S)(OCC)Oc1ccc(Cl)cc1Cl`, which outcome is on record?
Answer: inactive

Question: With `CC1(C)[C@H](C(=O)O[C@H](C#N)c2cccc(Oc3ccccc3)c2)[C@@H]1/C=C(\Cl)C(F)(F)F` as the compound, how does the outcome read?
Answer: inactive

Question: For `Cc1cc(Cl)ccc1OCCCC(=O)O`, which outcome is on record?
Answer: inactive

Question: Which AC50 does the source give for `C=CC(=O)[O][Sn]([CH2]CCC)([CH2]CCC)[CH2]CCC` here?
Answer: 13.5 µM (active)

Question: Which AC50 does the source give for `O=C(NC(=O)c1c(F)cccc1F)Nc1cc(Cl)c(Oc2ncc(C(F)(F)F)cc2Cl)c(Cl)c1` here?
Answer: 6.18 µM (active)

Question: Which AC50 does the source give for `CN(C)c1ccc(N=O)cc1` here?
Answer: 75.7 µM (active)

Question: What about the outcome of the same compound?
Answer: inactive

Question: With `O=c1[nH]c2ccccc2n1C1CCN(CCCC(c2ccc(F)cc2)c2ccc(F)cc2)CC1` as the compound, how does the AC50 read?
Answer: 39.4 µM (active)

Question: And the outcome?
Answer: inactive

Question: For `O=C(CCl)NCO`, which outcome is on record?
Answer: inactive

Question: For `CCOC(=O)CC(=O)CCl`, which outcome is on record?
Answer: inactive

Question: Which outcome does the source give for `COC(=O)c1cc(Oc2ccc(Cl)cc2Cl)ccc1[N+](=O)[O-]` here?
Answer: inactive

Question: For `CCC[N+](CCC)(CCC)CCC`, which outcome is on record?
Answer: inactive

Question: For `O=C(Nc1ccc(Br)cc1)c1cc(Br)cc(Br)c1O`, which AC50 is on record?
Answer: 1.15 µM (active) and 272 nM (active) and 3.12 µM (active)

Question: With `CCOP(=S)(OCC)OP(=S)(OCC)OCC` as the compound, how does the outcome read?
Answer: inactive

Question: With `CCOP(=S)(OCC)SCSc1cc(Cl)ccc1Cl` as the compound, how does the outcome read?
Answer: inactive

Question: Which outcome does the source give for `Nc1nc(=S)[nH][nH]1` here?
Answer: inactive

Question: With `CCCCCCCCCCCCN(C)C` as the compound, how does the outcome read?
Answer: inactive

Question: Which outcome does the source give for `O=C(Cl)OCCOCCOC(=O)Cl` here?
Answer: inactive

Question: With `Clc1cc(C(Cl)(Cl)Cl)cnc1Cl` as the compound, how does the outcome read?
Answer: inactive

Question: For `Brc1ccc(Br)cc1`, which outcome is on record?
Answer: inactive

Question: For `BrCc1ccc(Br)cc1`, which outcome is on record?
Answer: inactive
